Bioassay records from PubChem.
Shown are actives, neighbours in structure and some others; about 3.3% of the full set was active somewhere.
SMARCA2 act: activators of SMARCA2 function. MG213 cells, MMTV-luciferase reporter, dexamethasone, overnight. activation, % at 9.1 µM. 370,000 tested, 1% active; in the data active means activation above about 7.8%
Gli-Sufu block: antagonists of Gli-Sufu signaling; Sufu-KO-LIGHT fibroblasts, Gli luciferase reporter luminescence; inhibition, % at 5 µM; 340,000 tested, 0.74% active; AID 588413;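 active means inhibition above about 55%, limit read from the data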
697 NFkB inh: lowers PMA/ionomycin-induced NF-kB signal in 697 B cells; 697 B-cell NF-kB luciferase reporter, 16 h; inhibition, % at 4 µM; 330,000 tested, 0.33% active; in the data active means inhibition above about 35%
Jurkat NFkB inh: inhibitors of the PMA/ionomycin-induced NF-kB reporter in Jurkat cells; PMA/ionomycin-induced NF-kB luciferase reporter, luminescence; inhibition, % at 4 µM; 330,000 tested, 0.53% active; in the data active means inhibition above about 50%
esBAF inh: inhibitors of esBAF chromatin remodeling in mouse ES cells | 350,000 tested, 2% active | Bmi1-luciferase knock-in reporter, 24 h; 100% = twice the neutral-well signal | reporter increase, % at 12.5 µM; in the data active means activation above about 40%; inconclusive means no clear call, values can overlap the other calls;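 further: a rise in the Bmi1 reporter signal indicates esBAF inhibition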
Of the large screens only hits and unclear results are named; the others gave an inactive call.

Cc1ccc(S(=O)(=O)N(C)C[C@H]2OCCCC[C@@H](C)Oc3ccc(NC(=O)NC4CCCCC4)cc3C(=O)N([C@@H](C)CO)C[C@H]2C)cc1	none (no result: SMARCA2 act, Gli-Sufu block, 697 NFkB inh, Jurkat NFkB inh)
Cc1cccc(-c2cc3nc4c(c(N5CCC6(CC5)OCCO6)n3n2)CCCC4)c1	esBAF inh 77.6
Cc1ccnc(NC(=O)c2ccc(Cl)c(S(=O)(=O)N3CCCCC3)c2)c1	esBAF inh 57.1
C[C@@H]1CCCCO[C@@H](CN(C)C(=O)CCC(F)(F)F)[C@H](C)CN([C@@H](C)CO)C(=O)c2cc(NS(C)(=O)=O)ccc2O1	none (no result: SMARCA2 act, Gli-Sufu block, 697 NFkB inh, Jurkat NFkB inh)
O=C(Nc1ccccc1F)c1cc2nc(C(F)F)cc(C(F)F)n2n1	esBAF inh 58
CCN(CC)c1ccc2cc(-c3nnc(-c4ccccc4)o3)c(=O)oc2c1	esBAF inh 46.1
CN1C(=O)c2ccc(N(C)C)cc2C1=O	none
CNC[C@@H]1OCCCC[C@@H](C)Oc2ccc(NS(=O)(=O)c3ccccc3)cc2C(=O)N([C@H](C)CO)C[C@@H]1C	none (no result: SMARCA2 act, Gli-Sufu block, 697 NFkB inh, Jurkat NFkB inh)
CC(C)CC(=O)NC(c1cccs1)c1ccc2cccnc2c1O (stereo not drawn)	Gli-Sufu block 72 (no result: SMARCA2 act, esBAF inh)
COC(=O)c1c(NC(=O)c2cccs2)sc2c1CCC(C)C2 (stereo not drawn)	esBAF inh 50
O=C(Nc1nnc(-c2ccccc2)s1)c1ccccc1F	esBAF inh 69.5
C[C@@H]1CCCCO[C@@H](CN(C)C(=O)Nc2ccc(F)cc2)[C@H](C)CN([C@H](C)CO)C(=O)c2cc(NC(=O)Cc3ccccc3)ccc2O1	none (no result: SMARCA2 act, Gli-Sufu block, 697 NFkB inh, Jurkat NFkB inh)
CC(C)C(=O)NC(c1cccc([N+](=O)[O-])c1)c1ccc2cccnc2c1O (stereo not drawn)	Gli-Sufu block 74
COc1cccc(S(=O)(=O)N(C)C[C@@H]2Oc3cc(C4=CCCC4)ccc3S(=O)(=O)N([C@H](C)CO)C[C@H]2C)c1	none (no result: SMARCA2 act, Gli-Sufu block, 697 NFkB inh, Jurkat NFkB inh)
C[C@H]1CN([C@@H](C)CO)C(=O)c2cccc(NC(=O)c3ccncc3)c2O[C@@H]1CN(C)S(=O)(=O)c1cn(C)cn1	none (no result: SMARCA2 act, Gli-Sufu block, 697 NFkB inh, Jurkat NFkB inh)
COCC(=O)N(C)C[C@@H]1Oc2ncc(-c3ccc(C)cc3)cc2C(=O)N([C@H](C)CO)C[C@@H]1C	none (no result: SMARCA2 act, Gli-Sufu block, 697 NFkB inh, Jurkat NFkB inh)
CC(/C=C/c1ccccc1)=N\NC(N)=S	esBAF inh 50
O=C(Nc1ccc2nn(-c3ccccc3)nc2c1)c1cccnc1	esBAF inh 53
CCN(C(=O)Nc1cccc(Cl)c1)c1ccccc1	none
CC[C@@H](C(=O)[C@@H](C)[C@@H](O)[C@H](C)[C@@H]1O[C@@H]([C@@H](CC)C(=O)O)CC[C@@H]1C)[C@H]1O[C@]2(C=C[C@@H](O)[C@]3(CC[C@@](C)([C@H]4CC[C@](O)(CC)[C@H](C)O4)O3)O2)[C@H](C)C[C@@H]1C	Gli-Sufu block 90 (no result: 697 NFkB inh, Jurkat NFkB inh)
COc1ccccc1/C=N/NC(=O)c1ccc(NC(=O)c2cccc([N+](=O)[O-])c2)cc1	none (no result: SMARCA2 act, Gli-Sufu block, esBAF inh)
C/C(=N\NC(=O)Cn1ccc(C(F)(F)F)n1)c1ccc2c(c1)OCO2	none (no result: esBAF inh)
Nc1ccc2nc(-c3cc(Cl)c(N)c(Cl)c3)[nH]c2c1	esBAF inh 48
O=C(CC1Nc2ccccc2NC1=O)Nc1ccc2c(c1)OCO2 (stereo not drawn)	esBAF inh 47
CCOc1ccc2nc(NC(=S)NCc3ccccc3)sc2c1	none
Cc1ccc(-c2nn(-c3ccccc3)cc2CO)o1	esBAF inh 46.2
CCCCCCOc1ccc(OCC(O)CN2C(=O)NC(C)(C)C2=O)cc1 (stereo not drawn)	esBAF inh 46
CCC(=O)c1cn(CC(=O)Nc2cccc(C)c2C)c2ccccc12	Gli-Sufu block 73
O=C(COc1ncnc2cc(Cl)ccc12)c1ccc2c(c1)OCCO2	esBAF inh 59.1
CCOC(=O)C1=CCC(c2ccccc2)N(S(C)(=O)=O)C1 (stereo not drawn)	none (no result: Gli-Sufu block, 697 NFkB inh, Jurkat NFkB inh, esBAF inh)
c1ccc2nc(N3CCCC3)c(N3CCCCC3)nc2c1	none (no result: 697 NFkB inh, Jurkat NFkB inh)
Cc1ccc(S(=O)(=O)N2CCN(c3ccc(N4CCOCC4)nn3)CC2)cc1[N+](=O)[O-]	none (no result: esBAF inh)
CO[C@@H]1CN(C)C(=O)c2ccc(NC(=O)c3ccccc3)cc2OC[C@@H](C)N(C(C)=O)C[C@H]1C	none (no result: SMARCA2 act, Gli-Sufu block, 697 NFkB inh, Jurkat NFkB inh)
O=C(C[C@@H]1CC[C@@H](NS(=O)(=O)c2ccc(F)cc2)[C@H](CO)O1)NC1CCCCC1	none (no result: SMARCA2 act, Gli-Sufu block, 697 NFkB inh, Jurkat NFkB inh)
C[C@@H]1CCCCO[C@H](CN(C)CC2CCCCC2)[C@H](C)CN([C@@H](C)CO)C(=O)c2cc(NS(=O)(=O)c3ccc(Cl)cc3)ccc2O1	none (no result: SMARCA2 act, Gli-Sufu block, 697 NFkB inh, Jurkat NFkB inh)
CCCC(=O)Nc1ccc2c(c1)C(=O)N(C)[C@@H]1CC[C@@H](CC(=O)NCCc3ccccc3)O[C@H]1CO2	none (no result: SMARCA2 act, Gli-Sufu block, 697 NFkB inh, Jurkat NFkB inh)
CC(C)(C)CC(=O)Nc1nnc(-c2cccs2)s1	esBAF inh 48.0
COCC#Cc1cnc2c(c1)C(=O)N([C@@H](C)CO)C[C@@H](C)[C@H](CN(C)C(=O)c1cccnc1)O2	none (no result: SMARCA2 act, Gli-Sufu block, 697 NFkB inh, Jurkat NFkB inh)
CCC(=O)Nc1ccc2c(c1)C(=O)N(C)[C@H]1CC[C@H](CC(=O)N3CCc4ccccc4C3)O[C@@H]1CO2	none (no result: SMARCA2 act, Gli-Sufu block, 697 NFkB inh, Jurkat NFkB inh)
Cn1c(C(=O)NCCc2c[nH]c3ccccc23)cc2sccc21	esBAF inh 74.3
Cc1ccc(S(=O)(=O)N(C)C[C@H]2OCCCC[C@@H](C)Oc3ccc(NC(=O)Nc4ccc5c(c4)OCO5)cc3C(=O)N([C@H](C)CO)C[C@@H]2C)cc1	none (no result: SMARCA2 act, Gli-Sufu block, 697 NFkB inh, Jurkat NFkB inh)
O=C1c2ccccc2C(=O)C1c1ccc(Br)cc1	none
